We go through 33 targets from the supplement of paper PMC4188521.

Compound in this assay: CCc1cnn2c(NCc3ccc[n+]([O-])c3)cc(N3CCCC[C@H]3CCO)nc12 [dinaciclib]
Nature of the assay: cell viability remaining relative to DMSO control; higher = less cytotoxic (more viable cells). To be noted: 100 nM; 24 h. The gist of the method:
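Remaining viability, expressed as a percentage of the DMSO control, compares luminescence in treated wells with that in DMSO-treated control wells. Solid tumour cell lines from commercial banks received 100 nM of the test compound for 24 hr, with final DMSO kept at ≤0.2%. Viability was read as ATP luminescence using CellTiter-Glo, and values are means from 2–6 plates run in triplicate wells.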
For the target NUGC4, the cell viability remaining worked out at 108%.

On to MFE319, for which the cell viability remaining is 78.3%.

HCC1428: the cell viability remaining turned out to be 19.7%.

As to OV56, the cell viability remaining was determined as 59.1%.

With MEWO, the cell viability remaining amounted to 52.8%.

As to COLO684, the cell viability remaining stood at 85.6%.

As for A375, the cell viability remaining was 62%.

As for MCF7, the cell viability remaining came to 76%.

For the target ES2, the cell viability remaining amounted to 52.5%.

H747: the cell viability remaining was found to be 73%.

For CALU6, the cell viability remaining stood at 58.4%.

Regarding VCAP, the cell viability remaining is 37.8%.

In the case of MSTO211H, the cell viability remaining is 68.4%.

For the target A2058, the cell viability remaining was determined as 18.4%.

Consider OVKATE, for which the cell viability remaining amounted to 105%.

As to HS895T, the cell viability remaining was found to be 92.4%.

Turning to SAOS2, the cell viability remaining is 32.2%.

On to 786O, for which the cell viability remaining came to 44.3%.

As to H1838, the cell viability remaining was 90.6%.

As for YAPC, the cell viability remaining was 56.3%.

As to C32, the cell viability remaining was 83%.

Take CAKI1: the cell viability remaining turned out to be 63.5%.

In the case of SKMEL3, the cell viability remaining was 42.9%.

For KATOIII, the cell viability remaining was found to be 87.5%.

Consider COV362, for which the cell viability remaining was 81%.

Regarding SW1417, the cell viability remaining was 83.7%.

Consider HS940T, for which the cell viability remaining came out at 78.6%.

Consider SW900, for which the cell viability remaining is 74.3%.

Turning to ZR751, the cell viability remaining worked out at 91.3%.

Consider HCC44, for which the cell viability remaining came to 85.8%.

For the target COLO792, the cell viability remaining was found to be 8.9%.

For the target CAPAN2, the cell viability remaining worked out at 51.4%.

For A172, the cell viability remaining is 73.1%.
